Source: PubChem BioAssay (NCATS)
Records with an inconclusive call do not appear. The source made the active and inactive calls. Unless noted, calls follow the shape of the dose curve; as a rule, active = well fitted curve in the direction sought with a large enough effect; inconclusive = small, poorly fitted or top-dose-only effect, or another doubt; inactive = no such curve, though single readings can be large; an effect the other way counts as inactive or inconclusive.

Key:
[1] = molecular target: Cytochrome P450 1A2 (Homo sapiens) (UniProt P05177); experiment: p450-cyp1a2 (AID 410; calls by dose curve; also: potency is read from the fitted curve at half-maximal effect)
Cytochrome P450 1A2 (Homo sapiens), sequence (P05177 whole entry, looked up): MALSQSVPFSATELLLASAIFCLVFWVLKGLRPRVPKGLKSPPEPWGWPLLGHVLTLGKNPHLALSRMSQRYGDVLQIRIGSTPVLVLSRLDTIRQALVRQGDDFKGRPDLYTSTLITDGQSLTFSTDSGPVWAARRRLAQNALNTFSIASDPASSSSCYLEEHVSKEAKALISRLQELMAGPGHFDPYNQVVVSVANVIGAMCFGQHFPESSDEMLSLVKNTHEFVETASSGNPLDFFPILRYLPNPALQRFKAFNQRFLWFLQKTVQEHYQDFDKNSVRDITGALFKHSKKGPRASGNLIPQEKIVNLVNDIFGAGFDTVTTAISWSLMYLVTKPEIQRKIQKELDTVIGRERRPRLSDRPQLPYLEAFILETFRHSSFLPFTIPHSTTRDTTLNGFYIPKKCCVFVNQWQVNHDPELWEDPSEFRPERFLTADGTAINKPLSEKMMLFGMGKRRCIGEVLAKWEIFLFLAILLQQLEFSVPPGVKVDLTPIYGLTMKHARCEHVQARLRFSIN
Procedure, shortened: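 Read-out is luminescence from luciferin produced by CYP1A2 demethylation of Luciferin-ME (100uM, at Km). Detection reagent stopped the 60 min NADPH-dependent reaction; signals were normalized to 57 uM furafylline.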

[2] = molecular target: Glucocorticoid receptor (Homo sapiens) (UniProt P04150); experiment: GR-GFP Redistribution (AID 450;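 active = compounds whose dose series gives a full or clear partial fitted curve of increased nuclear translocation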; also: potency is read from the fitted curve at half-maximal effect); conditions: U2OS GR-GFP nuclear translocation, laser cytometry, 2 h
Glucocorticoid receptor (Homo sapiens), sequence (P04150 whole entry, looked up, the tested form may be a part): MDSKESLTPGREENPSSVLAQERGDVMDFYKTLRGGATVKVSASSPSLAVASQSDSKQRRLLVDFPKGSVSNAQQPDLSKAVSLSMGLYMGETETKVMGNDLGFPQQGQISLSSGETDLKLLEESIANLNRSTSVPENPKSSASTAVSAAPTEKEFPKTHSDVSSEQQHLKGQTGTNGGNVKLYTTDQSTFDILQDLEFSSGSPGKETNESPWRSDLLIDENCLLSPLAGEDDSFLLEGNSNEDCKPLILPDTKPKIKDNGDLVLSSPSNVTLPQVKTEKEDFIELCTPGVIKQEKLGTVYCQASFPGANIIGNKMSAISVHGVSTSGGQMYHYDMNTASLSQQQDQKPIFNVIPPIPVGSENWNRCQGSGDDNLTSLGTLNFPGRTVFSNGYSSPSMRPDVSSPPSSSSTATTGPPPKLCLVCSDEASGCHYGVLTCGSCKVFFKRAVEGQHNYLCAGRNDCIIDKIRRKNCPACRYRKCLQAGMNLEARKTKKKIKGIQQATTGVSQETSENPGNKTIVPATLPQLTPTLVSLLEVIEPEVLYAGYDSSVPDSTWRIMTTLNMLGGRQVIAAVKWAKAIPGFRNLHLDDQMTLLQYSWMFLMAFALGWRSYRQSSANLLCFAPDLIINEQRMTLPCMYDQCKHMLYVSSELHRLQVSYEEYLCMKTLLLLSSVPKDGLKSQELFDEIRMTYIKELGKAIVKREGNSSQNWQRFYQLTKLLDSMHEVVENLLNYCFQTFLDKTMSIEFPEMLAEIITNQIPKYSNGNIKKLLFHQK

[3] = molecular target: Glucocorticoid receptor (Homo sapiens) (UniProt P04150); experiment: GR-EFC Redistribution (AID 451; calls by dose curve; also: potency is read from the fitted curve at half-maximal effect); conditions: CHO-K1 GR-EFC translocation, beta-gal luminescence, 2 h
Procedure, shortened: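 Translocation of GR-ED fusion to nuclear EA restores b-gal, read by luminescence after 1 h room-temperature detection. Engineered CHO-K1 biosensor cells, 1,000/well, exposed 2 h at 37 C to titrations up to 46 uM final.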

[4] = molecular target: Cytochrome P450 3A4 (Homo sapiens) (UniProt P08684); experiment: qHTS Assay for Activators of Cytochrome P450 3A4 (AID 885); also: nearly all actives have a fitted effect of over 65% in size
Cytochrome P450 3A4 (Homo sapiens), sequence (P08684 whole entry, looked up): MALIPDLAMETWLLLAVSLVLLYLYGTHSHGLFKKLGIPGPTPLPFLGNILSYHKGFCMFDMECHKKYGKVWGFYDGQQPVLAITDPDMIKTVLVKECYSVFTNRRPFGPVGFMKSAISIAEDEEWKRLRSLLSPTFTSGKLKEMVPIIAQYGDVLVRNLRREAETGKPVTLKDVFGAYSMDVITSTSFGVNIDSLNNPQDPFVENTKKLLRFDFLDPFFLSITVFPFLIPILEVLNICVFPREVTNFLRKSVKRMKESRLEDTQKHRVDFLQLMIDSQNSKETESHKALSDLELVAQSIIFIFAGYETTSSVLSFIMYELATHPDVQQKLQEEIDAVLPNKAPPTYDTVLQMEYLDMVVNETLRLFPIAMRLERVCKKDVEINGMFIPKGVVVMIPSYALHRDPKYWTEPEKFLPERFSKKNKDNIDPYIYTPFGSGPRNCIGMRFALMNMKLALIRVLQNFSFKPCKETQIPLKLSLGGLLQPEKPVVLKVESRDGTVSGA
Procedure, shortened: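 Human CYP3A4 dealkylates Luciferin-PPXE to luciferin, which luciferase detection converts to light. Substrate was at its KM (25uM), buffer 200mM KPO4, reaction 60 min at RT.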

[5] = molecular target: DNA dC->dU-editing enzyme APOBEC-3G (Homo sapiens) (UniProt Q9HC16); experiment: qHTS for inhibitors of Vif-A3G interactions: Validation (AID 588379); also: 0% is about no effect
DNA dC->dU-editing enzyme APOBEC-3G (Homo sapiens), sequence (Q9HC16 whole entry, looked up): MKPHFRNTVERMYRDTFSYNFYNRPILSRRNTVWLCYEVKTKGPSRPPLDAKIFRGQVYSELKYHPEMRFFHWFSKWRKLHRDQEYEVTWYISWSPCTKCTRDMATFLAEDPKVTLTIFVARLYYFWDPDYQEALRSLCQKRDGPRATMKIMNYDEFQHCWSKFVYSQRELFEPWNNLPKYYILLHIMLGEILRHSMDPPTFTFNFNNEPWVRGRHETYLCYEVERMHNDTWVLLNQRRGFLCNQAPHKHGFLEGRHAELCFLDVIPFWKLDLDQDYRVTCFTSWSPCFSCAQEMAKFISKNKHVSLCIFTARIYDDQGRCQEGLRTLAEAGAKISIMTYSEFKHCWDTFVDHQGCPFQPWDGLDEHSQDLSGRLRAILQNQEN
Procedure, shortened: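 Yellow fluorescence (Ex 488, Em 500-530) of Vif-coexpressing HeLa A3G-eYFP cells, scanned by Acumen cytometer, reports blocked A3G degradation. Cells plated at 700/well overnight at 37 deg C before compound addition, then a further overnight compound incubation at 37 deg C.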

[6] = Primary qHTS for small molecule stabilizers of the endoplasmic reticulum resident proteome: Secreted ER Calcium Modulated Protein (SERCaMP) assay (AID 1508630); also: % is scaled to controls: 0 for no effect and ±100 for the full control effect
Procedure, shortened: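 The SH-SY5Y reporter protocol was run at 3 concentrations up to 38.3 uM (primary) or 11 concentrations (follow-up): 16 h compound, 100 nM thapsigargin for 4 h, then extracellular luciferase luminescence.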

[7] = molecular target: Cytochrome P450 3A4 (Homo sapiens) (UniProt P08684); experiment: qHTS Assay for Inhibitors and Substrates of Cytochrome P450 3A4 (AID 884); also: potency is read from the fitted curve at half-maximal effect; nearly all actives have a fitted effect of over 50% in size
Procedure, shortened: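 Luminescent readout of luciferin produced by CYP3A4 (20 nM) dealkylation of Luciferin-PPXE, 25 uM (its KM). NADPH-driven reaction ran 60 min at RT after 10 min compound preincubation; data scaled to 57 uM ketoconazole as 100% inhibition.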

[8] = molecular target: Cytochrome P450 2C19 (Homo sapiens) (UniProt P33261); experiment: qHTS Assay for Inhibitors and Substrates of Cytochrome P450 2C19 (AID 899); also: potency is read from the fitted curve at half-maximal effect; nearly all actives have a fitted effect of over 60% in size
Cytochrome P450 2C19 (Homo sapiens), sequence (P33261 whole entry, looked up): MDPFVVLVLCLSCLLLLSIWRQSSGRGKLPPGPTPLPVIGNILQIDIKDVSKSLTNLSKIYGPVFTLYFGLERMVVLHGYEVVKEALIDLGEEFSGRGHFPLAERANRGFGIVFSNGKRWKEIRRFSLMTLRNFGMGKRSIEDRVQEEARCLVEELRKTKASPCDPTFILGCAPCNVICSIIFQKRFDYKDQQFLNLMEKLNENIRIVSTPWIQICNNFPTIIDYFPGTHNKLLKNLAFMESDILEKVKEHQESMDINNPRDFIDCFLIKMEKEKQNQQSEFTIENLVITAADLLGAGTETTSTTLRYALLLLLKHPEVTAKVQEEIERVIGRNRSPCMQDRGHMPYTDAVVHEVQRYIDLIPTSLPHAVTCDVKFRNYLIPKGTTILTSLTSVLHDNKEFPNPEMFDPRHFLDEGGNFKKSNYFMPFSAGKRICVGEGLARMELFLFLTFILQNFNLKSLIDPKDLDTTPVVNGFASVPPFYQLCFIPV
Procedure, shortened: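 5nM enzyme + 10uM Luciferin-H EGE (=KM), 50mM KPO4; cpd pin-transferred, 10 min 37C; NADPH regen, 60 min 37C; stopped w/ luciferin detection reagent, 20 min; luminescence. Normalized to 57uM ketoconazole (AC100).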

[9] = Confirmation and Secondary Assay for Modulators of Hemoglobin Beta Chain Splicing at IVS2 654 locus (AID 910);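 also: HeLa cells stably carrying EGFP split by mutant beta-globin IVS2-654 intron; per-well total GFP intensity by laser scanning cytometry after 2-day treatment; % of control where 0% means no effect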
Procedure, shortened: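 Readout: per-well total peak green fluorescence (488 nm ex, 500–520 nm em) from objects 5–250 µm, reflecting correct splicing of an EGFP-654 reporter. Compounds were applied for 2 days at 37 °C to overnight-plated HeLa EGFP-654 cells; controls were DMSO and 500 nM IVS2-654 PNA.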

[10] = Confirmation and Secondary Assay for Modulators of Hemoglobin Beta Chain Splicing at IVS2 705 locus (AID 930);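 also: HeLa cells stably expressing the EGFP-705 splicing reporter; GFP fluorescence per well restored by corrected splicing of the IVS2-705 intron in EGFP; % of control where 0% means no effect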
Procedure, shortened: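 First, HeLa EGFP-705 cells are seeded at 500/well in Optimem with 2% FCS and left overnight. Next, compound or DMSO is added for 2 days. Finally wells are laser-scanned and total peak GFP intensity scored.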

[11] = qHTS Assay for Lipid Storage Modulators (AID 1519; calls by dose curve); conditions: Drosophila S3 cells, BODIPY lipid droplet/cell ratio, laser cytometry, cells loaded with oleic acid; for activity change, negative = inhibition: at 57.5 µM (top of the series)
Procedure, shortened: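 Cells seeded at 5,000 per well were treated with compounds over a concentration series and loaded with oleic acid (400 uM, as added). Lipid droplet fluorescence (488 nm excitation, 500-530 nm channel) was read by laser-scanning cytometry and normalized to 20 uM Triacsin C.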

[12] = molecular target: Ubiquitin carboxyl-terminal hydrolase 1 (Homo sapiens) (UniProt O94782); experiment: Inhibitors of USP1/UAF1: Pilot qHTS (AID 504865);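 also: rhodamine fluorescence freed from ubiquitin-rhodamine substrate followed over time; top concentration of the series differs between compounds; % is scaled to controls: 0 for no effect and ±100 for the full control effect; nearly all actives have a fitted effect of over 35% in size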
Ubiquitin carboxyl-terminal hydrolase 1 (Homo sapiens), sequence (O94782 whole entry, looked up): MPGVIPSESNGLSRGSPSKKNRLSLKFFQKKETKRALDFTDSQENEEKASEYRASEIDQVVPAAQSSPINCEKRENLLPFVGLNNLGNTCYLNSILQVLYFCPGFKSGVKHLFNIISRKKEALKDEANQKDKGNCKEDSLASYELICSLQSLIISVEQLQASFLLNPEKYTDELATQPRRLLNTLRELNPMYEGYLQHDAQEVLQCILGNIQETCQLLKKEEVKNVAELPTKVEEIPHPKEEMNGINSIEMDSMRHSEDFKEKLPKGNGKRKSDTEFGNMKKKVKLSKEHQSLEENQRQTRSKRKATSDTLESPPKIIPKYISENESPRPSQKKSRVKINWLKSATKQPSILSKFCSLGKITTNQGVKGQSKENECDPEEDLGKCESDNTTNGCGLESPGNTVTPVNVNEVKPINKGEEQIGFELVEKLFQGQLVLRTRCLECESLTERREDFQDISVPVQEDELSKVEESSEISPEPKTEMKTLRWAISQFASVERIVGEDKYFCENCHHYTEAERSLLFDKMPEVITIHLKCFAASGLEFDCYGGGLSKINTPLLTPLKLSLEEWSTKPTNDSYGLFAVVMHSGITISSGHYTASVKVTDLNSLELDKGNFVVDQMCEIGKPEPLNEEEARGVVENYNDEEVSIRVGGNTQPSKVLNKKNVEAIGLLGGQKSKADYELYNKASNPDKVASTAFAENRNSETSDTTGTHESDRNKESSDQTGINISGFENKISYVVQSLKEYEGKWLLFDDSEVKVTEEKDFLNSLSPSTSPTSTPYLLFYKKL
Procedure, shortened: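 In 50mM HEPES pH 7.8 containing 0.5mM EDTA, 1mM TCEP, 0.1 mg/ml BSA and 0.01% Tween-20, 1nM USP1/UAF1 is exposed to compound for 15 min, then Ub-Rho (150nM final) is added and fluorescence is read over time.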

[13] = molecular target: Cytochrome P450 2D6 (Homo sapiens) (UniProt P10635); experiment: Cytochrome P450 family 2 subfamily D member 6 (CYP2D6) small molecule antagonists: luciferase biochemical (cell-free) qHTS assay (AID 1645840; active = well fitted curve in the direction sought with a large enough effect in the repeat runs; an effect the other way counts as inactive or inconclusive; also: % is scaled to controls: 0 for no effect and ±100 for the full control effect; nearly all actives have a fitted effect of over 55% in size)
Procedure, shortened: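 P450-Glo CYP2D6 system: proluciferin substrate converted by enzyme to luciferin, read by luminescence proportional to activity. Enzyme-substrate mix with compound 10 min at room temperature, then NADPH regeneration 1 h before detection reagent.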

[14] = molecular target: Cytochrome P450 2C9 (Homo sapiens) (UniProt P11712); experiment: Cytochrome P450 family 2 subfamily C member 9 (CYP2C9) small molecule antagonists: luciferase biochemical (cell-free) qHTS assay (AID 1645842; active = well fitted curve in the direction sought with a large enough effect in the repeat runs; an effect the other way counts as inactive or inconclusive; also: % is scaled to controls: 0 for no effect and ±100 for the full control effect; nearly all actives have a fitted effect of over 55% in size)
Procedure, shortened: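 P450-Glo CYP2C9 system: proluciferin substrate with enzyme in mix containing 0.4% BSA, 10 min at room temperature, then NADPH regeneration solution added and incubated 1 h at 37C. Detection reagent stopped reaction; luminescence read after 20 min as RLU.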

[15] = molecular target: Lysosomal acid glucosylceramidase (Homo sapiens) (UniProt P04062); experiment: Glucocerebrosidase-p2 (AID 348; in the data active = potency below about 10 µM; also: potency is read from the fitted curve at half-maximal effect); conditions: purified GBA, blue fluorogenic substrate, 40 min
Procedure, shortened: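 Normal human glucocerebrosidase (0.2 nM) with blue fluorogenic substrate (80 uM final) in citrate/phosphate pH 5.9 with 10mM sodium taurocholate, 0.01% tween-20; 40 min RT, NaOH/glycine stop; fluorescence Ex 365/Em 440; AC50 from a titration from 0.6 nM upwards.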

[16] = AP1 Signaling Pathway (AID 357; active = well fitted curve in either direction with a large enough effect, not every such curve was filed as active;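 also: ME-180 reporter cells stimulated with EGF at its EC50 level; % is scaled to controls: 0 for no effect and ±100 for the full control effect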); conditions: ME-180 AP-1-bla reporter, EGF-induced, beta-lactamase ratio, 5 h; at 7.69 µM (top of the series) unless noted
Procedure, shortened: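 First, ME-180 AP-1-bla cells were cultured overnight at 37 °C in low-serum Opti-MEM. Next, titrated compounds with EC50 EGF were incubated 5 hours. Finally, CCF4 was added for 2.5 hours and the 460/530 nm ratio recorded.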

[17] = NFAT Signaling Pathway (AID 444; active = well fitted curve in either direction with a large enough effect, not every such curve was filed as active;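 also: carbachol stimulus at about its EC50 of 1 µM final; % is scaled to controls: 0 for no effect and ±100 for the full control effect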); conditions: Jurkat NFAT-bla M1, carbachol, beta-lactamase ratio, 5 h; at 7.69 µM (top of the series) unless noted
Procedure, shortened: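 Read-out: CCF4 FRET ratio (460 nm/530 nm) after 1 h RT dye loading, used for %activity and AC50 from titration series. Cells: Jurkat NFAT-β-lactamase/M1 line, treated with compound plus 1 uM carbachol for 5 h, 37 °C.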

[18] = Stat Signaling Pathway (AID 446; active = well fitted curve in either direction with a large enough effect, not every such curve was filed as active;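 also: ME-180 cervical cancer cells given 40 pM IL-6 alongside compound; SIE-controlled beta-lactamase reporter measured as 460/530 nm FRET emission ratio; % is scaled to controls: 0 for no effect and ±100 for the full control effect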); conditions: ME-180 (cervical carcinoma) SIE beta-lactamase reporter, IL-6 stimulated, 5 h; at 7.69 µM (top of the series) unless noted
Procedure, shortened: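 Normalization used AC90 stimulation (300 pM IL-6) and AC90 inhibition (125 nM pan-JAK inhibitor at 40 pM IL-6). The underlying signal is SIE-driven beta-lactamase in ME-180 cells after 5 h IL-6 exposure with compound.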

[19] = molecular target: Mitogen-activated protein kinase 10 (Mus musculus) (UniProt Q61831); experiment: JNK3 AlphaScreen Assay (AID 530; active = well fitted curve in either direction with a large enough effect, not every such curve was filed as active)
Procedure, shortened: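 Kinase buffer: 20 mM Tris-HCl pH 7.6, 10 mM MgCl2, 1 mM DTT, 0.1 mM Na3VO4, 0.01% Tween-20; ATP 10 uM. Substrate biotin-GST-cJun(1-79), enzyme from activated HepG2 lysates. Detection by Ser73 phospho-antibody AlphaScreen.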

[20] = molecular target: Dual specificity protein kinase CLK4 (Homo sapiens) (UniProt Q9HAZ1); experiment: qHTS Assay for Inhibitors of CDC-like Kinase 4 (Kinase-Glo Assay) (AID 1770); also: potency is read from the fitted curve at half-maximal effect; nearly all actives have a fitted effect of over 65% in size
Dual specificity protein kinase CLK4 (Homo sapiens), sequence (Q9HAZ1 whole entry, looked up): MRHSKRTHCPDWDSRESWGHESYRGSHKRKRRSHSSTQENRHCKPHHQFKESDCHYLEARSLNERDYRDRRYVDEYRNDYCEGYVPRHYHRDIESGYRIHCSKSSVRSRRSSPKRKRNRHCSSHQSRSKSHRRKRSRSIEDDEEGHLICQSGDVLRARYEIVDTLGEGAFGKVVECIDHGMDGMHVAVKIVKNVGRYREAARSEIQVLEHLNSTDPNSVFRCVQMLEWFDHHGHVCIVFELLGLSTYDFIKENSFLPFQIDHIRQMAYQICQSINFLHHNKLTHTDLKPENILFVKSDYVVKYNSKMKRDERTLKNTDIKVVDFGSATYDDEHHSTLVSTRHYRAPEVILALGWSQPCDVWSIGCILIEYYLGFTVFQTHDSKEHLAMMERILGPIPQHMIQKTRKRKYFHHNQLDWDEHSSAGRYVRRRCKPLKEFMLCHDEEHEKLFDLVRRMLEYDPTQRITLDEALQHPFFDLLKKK
Procedure, shortened: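 Substrate mix (RS peptide 100 uM, ATP 1 uM) dispensed, compound pinned in, then Clk4 added to 25 nM final. Incubated 4.5 h at RT; Kinase-Glo reagent added, luminescence read after 5 min.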

[21] = molecular target: Dual specificity protein kinase CLK4 (Homo sapiens) (UniProt Q9HAZ1); experiment: qHTS Assay for Inhibitors of CDC-like Kinase 4 (ADP-Glo Assay) (AID 1771); also: potency is read from the fitted curve at half-maximal effect; nearly all actives have a fitted effect of over 70% in size
Procedure, shortened: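 In this ADP-Glo format, 1 uM ATP and 100 uM RS peptide served as substrates for 25 nM Clk4 in Mg2+/EGTA/DTT/Triton buffer; reactions ran 1 hr at room temperature before luminescent ADP quantification.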

[22] = molecular target: Rap guanine nucleotide exchange factor 3 (Homo sapiens) (UniProt O95398); experiment: Confirmatory qHTS for antagonist of cAMP-regulated guanine nucleotide exchange factor 3 (EPAC1) (AID 1645880);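 also: plate controls were DMSO only for no effect and full effect of the ATA control for full effect; nearly all actives have a fitted effect of over 55% in size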
Procedure, shortened: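 Released BODIPY-GDP fluoresces less than Rap1-bound BODIPY-GDP; the signal is followed at 480/540 nm at 5-min intervals over 30 min, after 5 min at room temperature. Reactions contain 100 nM EPAC1, 250 nM RAP1B-BODIPY-GDP and 50 uM GDP; results are normalized to ATA and DMSO.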

[23] = molecular target: Rap guanine nucleotide exchange factor 3 (Homo sapiens) (UniProt O95398); experiment: Confirmatory qHTS for agonist of cAMP-regulated guanine nucleotide exchange factor 3 (EPAC1) (AID 1645881);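 also: EPAC1 catalysed release of BODIPY-GDP from Rap1B seen as fluorescence loss; 100% = effect of cAMP agonist control; nearly all actives have a fitted effect of over 75% in size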
[24] = molecular target: Rap guanine nucleotide exchange factor 4 (Homo sapiens) (UniProt Q8WZA2); experiment: Confirmatory qHTS for agonist of cAMP-regulated guanine nucleotide exchange factor 4 (EPAC2) (AID 1645884);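 also: nucleotide exchange releases bodipy-GDP from Rap1 and this lowers its fluorescence; % is scaled to controls: 0 for no effect and ±100 for the full control effect; nearly all actives have a fitted effect of over 65% in size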
Rap guanine nucleotide exchange factor 4 (Homo sapiens), sequence (Q8WZA2 whole entry, looked up): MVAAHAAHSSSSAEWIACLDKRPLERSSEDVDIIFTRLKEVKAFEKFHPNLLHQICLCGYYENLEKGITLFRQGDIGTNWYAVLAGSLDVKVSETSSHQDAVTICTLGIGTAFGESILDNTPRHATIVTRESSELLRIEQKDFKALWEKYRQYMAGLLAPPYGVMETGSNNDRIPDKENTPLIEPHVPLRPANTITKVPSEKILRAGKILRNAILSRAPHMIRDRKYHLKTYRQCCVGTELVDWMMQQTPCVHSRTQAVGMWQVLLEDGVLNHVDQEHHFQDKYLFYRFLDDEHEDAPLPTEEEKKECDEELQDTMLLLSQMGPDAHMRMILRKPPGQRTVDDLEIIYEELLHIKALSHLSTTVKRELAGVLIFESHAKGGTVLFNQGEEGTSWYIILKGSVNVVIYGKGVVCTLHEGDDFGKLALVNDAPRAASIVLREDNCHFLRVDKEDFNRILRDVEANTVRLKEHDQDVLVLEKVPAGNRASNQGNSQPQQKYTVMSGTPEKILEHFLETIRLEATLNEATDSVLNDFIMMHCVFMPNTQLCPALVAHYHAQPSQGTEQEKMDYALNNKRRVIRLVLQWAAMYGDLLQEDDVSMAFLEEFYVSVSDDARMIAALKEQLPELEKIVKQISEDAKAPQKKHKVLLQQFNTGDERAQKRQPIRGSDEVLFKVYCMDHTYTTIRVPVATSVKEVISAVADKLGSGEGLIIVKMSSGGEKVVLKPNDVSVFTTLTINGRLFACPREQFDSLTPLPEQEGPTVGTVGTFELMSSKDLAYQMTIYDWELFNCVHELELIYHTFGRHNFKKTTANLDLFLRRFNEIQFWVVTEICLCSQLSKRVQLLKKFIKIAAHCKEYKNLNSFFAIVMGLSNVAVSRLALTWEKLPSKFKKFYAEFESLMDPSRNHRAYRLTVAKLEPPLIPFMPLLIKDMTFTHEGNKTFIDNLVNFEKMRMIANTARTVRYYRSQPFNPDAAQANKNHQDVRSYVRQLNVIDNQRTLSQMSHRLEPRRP

[25] = molecular target: Rap guanine nucleotide exchange factor 4 (Homo sapiens) (UniProt Q8WZA2); experiment: Confirmatory qHTS for antagonist of cAMP-regulated guanine nucleotide exchange factor 4 (EPAC2) (AID 1645885); also: % is scaled to controls: 0 for no effect and ±100 for the full control effect; nearly all actives have a fitted effect of over 25% in size
[26] = measured here: cell count channel max response
[27] = measured here: lipid channel max response

In the case of `CCCC[P+](CCCC)(CCCC)Cc1ccc(NC(=O)[C@@H](Cc2ccc3ccccc3c2)NC(=NC2CCCCC2)NC2CCCCC2)cc1`, the Potency [1] is reported as 31.6 µM (active), the Potency [2] is reported as > 46 µM (inactive) and the Potency [3] is reported as > 46 µM (inactive). For the same compound, the Potency [4] was “inactive”, the outcome [5] was “inactive” and the outcome [6] was “inactive”.

With `CCCCCCCNS(=O)(=O)c1cccc2c(Cl)cccc12` the Potency [1] was 6.31 µM (active), the Potency [2] was > 46 µM (inactive) and the Potency [3] was > 46 µM (inactive). For the same compound, the Potency [7] was 7.94 µM (active), the Potency [4] was “inactive” and the Potency [8] was 0.126 µM (active). The outcome [5] was “inactive” and the outcome [6] was “inactive”.

For `COC(=O)c1c(C)cc(OC(=O)c2c(C)cc(O)c(C=O)c2O)c(C)c1O`, the Potency [9] was “inactive”, the outcome [10] was “inactive” and the activity change, negative = inhibition [11] was -6.06% (inactive). For the same compound, the max response [11, 26] was -15.4%, the max response [11, 27] was -19% and the Potency [12] was “inactive”. The Potency [13] was “inactive” and the Potency [14] was “inactive”.

In the case of `COc1ccccc1CNc1ncnc2ccc(-c3ccccc3C#N)cc12`, the Potency [15] is reported as > 11.4 µM (inactive), the activity change, negative = inhibition [16] is reported as -13.9% (inactive) and the Potency [1] is reported as 1.26 µM (active). The activity change, negative = inhibition [17] was 1.75% (inactive), the activity, negative = inhibition [18] was -23% (inactive) and the Potency [2] was > 46 µM (inactive). The Potency [3] was > 46 µM (inactive), the Potency [19] was “inactive” and the Potency [7] was 3.98 µM (active). The Potency [4] was “inactive”, the Potency [8] was 7.94 µM (active) and the activity change, negative = inhibition [11] was -1.18% (inactive). The max response [11, 26] was 16.4%, the max response [11, 27] was 14.7% and the Potency [20] was 6.31 µM (active). The Potency [21] was 7.94 µM (active), the Potency [12] was “inactive” and the Potency [22] was “inactive”. For the same compound, the Potency [23] was “inactive”, the Potency [24] was “inactive” and the Potency [25] was “inactive”.
